Source: PubChem BioAssay
For some of these results: Entries with a potency or affinity are not part of this list. The source made the active and inactive calls.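 The calls were made as follows, unless noted: active = calcium signal cut by more than 3 SD below the full-agonist control yet still positive, in both repeats and the earlier primary screen; inactive = the rest.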

Assays:
[1] = tested on: TRPC4 beta (transient receptor potential cation channel C4), mouse; assay: TRPC4 cation channel opening, retest – cell-based, Fluo4 calcium, HEK293 TRPC4beta/mu-opioid, duplicates, 10 µM, confirmation (AID 2426;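 active = fluorescence ratio normalized to control raised more than 50% in primary screen plus both repeat runs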); details: Fluo4 calcium fluorescence, at 10 µM; active compounds read high
[2] = tested on: transient receptor potential cation channel C4 beta (TRPC4), mouse; assay: TRPC4 cation channel opening, second retest – cell-based, second round, Fluo4, HEK293 TRPC4beta/mu-opioid, 1 µM, confirmation (AID 2461;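 active = primary screen active and over 50% activation in each of two duplicate runs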); details: Fluo4 calcium fluorescence, at 1 µM; active compounds read high
[3] = tested on: TRPC4 (transient receptor potential cation channel C4 beta), mouse; assay: potentiation of DAMGO EC20 TRPC4 response – cell-based, second round, Fluo-4, HEK293 TRPC4beta/mu-opioid, 1 µM, confirmation (AID 2554;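 active = primary screen hit whose fluorescence ratio, in both repeats, exceeds the weak agonist control mean by 3 SD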); details: DAMGO EC20, Fluo-4 calcium flux, at 1 µM; active compounds read high
[4] = tested on: TRPC4 beta (transient receptor potential cation channel C4), mouse; assay: potentiation of DAMGO EC20 TRPC4 response – cell-based, Fluo-4, HEK293 TRPC4beta/mu-opioid, confirmation (AID 2555;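 active = primary screen hit whose calcium fluorescence ratio, in both repeats, exceeds the weak agonist control mean by 3 SD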); details: DAMGO EC20, Fluo-4 calcium flux, at 10 µM; active compounds read high
[5] = target: Short transient receptor potential channel 4 (Mus musculus) (UniProt Q9QUQ5); assay: blockers of DAMGO-evoked TRPC4 calcium flux – cell-based, Fluo4, HEK293 TRPC4beta/mu-opioid, confirmation (AID 2636); details: at 10 µM; active compounds read high
[6] = target: Short transient receptor potential channel 4 (Mus musculus) (UniProt Q9QUQ5); assay: blockers of DAMGO-evoked TRPC4 calcium flux – cell-based, second round, Fluo4, HEK293 TRPC4beta/mu-opioid, 1 µM, confirmation (AID 2637;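 active = calcium signal ratio cut to more than 3 SD under the fully stimulated control mean yet still positive, in both repeats and the primary screen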;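 as to inhibition: percent of integrated ratio relative to wells lacking test compound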); details: at 1 µM; active compounds read high
[7] = target: Short transient receptor potential channel 4 (Mus musculus) (UniProt Q9QUQ5); assay: calcium entry via TRPC4 opening agents – cell-based, HEK293 TRPC4/mu-opioid, Fluo-4 calcium, dose response (AID 434937;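 active = primary screen activator hit with a dose response curve and TRPC4 channel activation at any tested dose; inactive = no activation, no dose response, or not a primary hit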)
[8] = target: Short transient receptor potential channel 4 (Mus musculus) (UniProt Q9QUQ5); assay: potentiation of DAMGO-evoked TRPC4 calcium signal – cell-based, HEK293 TRPC4/mu-opioid, Fluo-4 calcium, EC20 DAMGO, dose response (AID 434941;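 active = earlier screen potentiator hit that boosts the TRPC4 ion channel at some dose, with a dose response; inactive = no potentiation, no dose response, or not a prior hit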;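 also: calcium entry triggered by an EC20 dose of DAMGO at the co-expressed mu-opioid receptor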)
[9] = target: Short transient receptor potential channel 6 (Mus musculus) (UniProt Q61143); assay: TRPC6 blockade by TRPC4 inhibitor hits – cell-based, HEK293, membrane potential dye, duplicate, selectivity assay for TRPC4 inhibitor project, confirmation (AID 434948;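 active = active in primary screen and both duplicates, each dropping signal beyond three positive-control SD with fluorescence still positive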); details: HEK293 TRPC6, membrane potential dye fluorescence, at 10 µM, stimulated with maximal-effect acetylcholine; active compounds read high
[10] = target: Short transient receptor potential channel 6 (Mus musculus) (UniProt Q61143); assay: TRPC6 opening by TRPC4 activator hits – cell-based, HEK293, membrane potential dye, duplicate, selectivity assay for TRPC4 activator project, confirmation (AID 434950;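 active = membrane potential signal rise above negative control mean plus 3 SD in both duplicates, also active in the earlier TRPC4 screen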); details: HEK293 TRPC6, membrane potential fluorescence, at 10 µM; activation: active compounds read high; outcome: activation
[11] = target: Short transient receptor potential channel 6 (Mus musculus) (UniProt Q61143); assay: positive modulators of mouse TRPC6 channel – HEK293 cells, membrane potential dye, duplicate, selectivity assay for TRPC4 potentiator project, confirmation (AID 434952;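 active = compound raising the membrane signal above positive-control mean plus 3 SD in both repeats, and a primary screen hit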); details: HEK293 TRPC6, membrane potential dye fluorescence, at 10 µM, maximal acetylcholine added after compound; active compounds read high
[12] = target: Short transient receptor potential channel 4 (Mus musculus) (UniProt Q9QUQ5); assay: calcium flux activators in TRPC4/5HT1a cells, counter-screen for TRPC4 activator project, cell-based, second counter screen, HEK293 TRPC4/5HT1a, Fluo-4 (AID 434977;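 active = calcium signal rise above buffer-control mean plus 5 SD in both duplicates, and also a hit in the primary screen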); details: Fluo-4 calcium flux, at 10 µM; active compounds read high
[13] = serotonin-gated TRPC4 signal block – cell-based, second counter screen, HEK293 TRPC4/5HT1a, Fluo-4, counter-screen for TRPC4 inhibitor project, confirmation (AID 434978;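 active = primary screen active whose calcium signal fell more than 3 SD beyond the full-serotonin control mean in both duplicate plates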;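 as to outcome: serotonin given first at submaximal then at maximal dose after compound preincubation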); details: Fluo-4 calcium flux, at 10 µM, serotonin added to trigger calcium flux; active compounds read high
[14] = tested on: TRPC4 (mouse), co-expressed with 5HT1a in HEK293; assay: enhancement of serotonin-evoked TRPC4 response – cell-based, second counter screen, HEK293 TRPC4/5HT1a, Fluo-4, counter-screen for TRPC4 potentiator project, confirmation (AID 434979;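 active = signal rise over 3 SD above mean of control wells given weak agonist, in both repeats and first screen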); details: Fluo-4 calcium flux, at 10 µM, serotonin added at its EC20 dose; active compounds read high
[15] = nonspecific calcium rise without TRPC4 – cell-based, HEK293 mu-opioid receptor line, counter-screen for TRPC4 activator project, confirmation (AID 449723;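 active = hit in primary screen, with calcium signal over 5 SD above buffer well mean in both duplicates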;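 also: counter screen cells carry the mu-opioid receptor alone and lack TRPC4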); details: HEK293 mu-opioid cells, Fluo-4 calcium fluorescence, at 10 µM; active compounds read high
[16] = nonspecific potentiation of DAMGO calcium response – cell-based, HEK293 mu-opioid receptor line, counter-screen for TRPC4 allosteric potentiator project, confirmation (AID 449724;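 active = calcium signal rise more than 3 SD above the low-dose agonist control mean, in both duplicate plates and the primary screen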); details: HEK293 mu-opioid receptor cells, Fluo-4 calcium flux, at 10 µM, compound added before EC20 DAMGO stimulus; active compounds read high

Measured: inhibition

Chain of Short transient receptor potential channel 6 (Mus musculus) (Q61143 whole entry, looked up): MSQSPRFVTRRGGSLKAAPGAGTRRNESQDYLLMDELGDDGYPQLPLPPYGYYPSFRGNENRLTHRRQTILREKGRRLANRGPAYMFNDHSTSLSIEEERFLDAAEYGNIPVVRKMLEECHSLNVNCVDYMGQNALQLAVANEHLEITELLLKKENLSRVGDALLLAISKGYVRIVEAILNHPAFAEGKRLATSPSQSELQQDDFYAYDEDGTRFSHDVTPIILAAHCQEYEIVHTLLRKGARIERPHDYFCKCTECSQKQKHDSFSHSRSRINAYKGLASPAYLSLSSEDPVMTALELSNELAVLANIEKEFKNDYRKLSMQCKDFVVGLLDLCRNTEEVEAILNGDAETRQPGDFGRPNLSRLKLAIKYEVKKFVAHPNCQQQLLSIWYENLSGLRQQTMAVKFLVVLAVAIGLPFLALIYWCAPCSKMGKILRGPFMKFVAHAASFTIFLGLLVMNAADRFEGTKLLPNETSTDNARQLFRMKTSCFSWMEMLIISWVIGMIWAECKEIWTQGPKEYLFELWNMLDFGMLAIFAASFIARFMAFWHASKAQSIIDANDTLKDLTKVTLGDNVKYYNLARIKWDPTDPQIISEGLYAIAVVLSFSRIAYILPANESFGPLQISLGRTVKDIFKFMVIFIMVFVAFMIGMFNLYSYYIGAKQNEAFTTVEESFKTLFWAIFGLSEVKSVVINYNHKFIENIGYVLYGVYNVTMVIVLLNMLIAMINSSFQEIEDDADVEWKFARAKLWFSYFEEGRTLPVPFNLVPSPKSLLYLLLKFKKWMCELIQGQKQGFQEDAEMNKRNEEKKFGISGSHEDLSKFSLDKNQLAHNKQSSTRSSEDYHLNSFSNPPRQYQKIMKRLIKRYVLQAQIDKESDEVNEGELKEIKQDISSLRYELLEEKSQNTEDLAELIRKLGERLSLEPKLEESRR
Chain of Short transient receptor potential channel 4 (Mus musculus) (Q9QUQ5 whole entry, looked up): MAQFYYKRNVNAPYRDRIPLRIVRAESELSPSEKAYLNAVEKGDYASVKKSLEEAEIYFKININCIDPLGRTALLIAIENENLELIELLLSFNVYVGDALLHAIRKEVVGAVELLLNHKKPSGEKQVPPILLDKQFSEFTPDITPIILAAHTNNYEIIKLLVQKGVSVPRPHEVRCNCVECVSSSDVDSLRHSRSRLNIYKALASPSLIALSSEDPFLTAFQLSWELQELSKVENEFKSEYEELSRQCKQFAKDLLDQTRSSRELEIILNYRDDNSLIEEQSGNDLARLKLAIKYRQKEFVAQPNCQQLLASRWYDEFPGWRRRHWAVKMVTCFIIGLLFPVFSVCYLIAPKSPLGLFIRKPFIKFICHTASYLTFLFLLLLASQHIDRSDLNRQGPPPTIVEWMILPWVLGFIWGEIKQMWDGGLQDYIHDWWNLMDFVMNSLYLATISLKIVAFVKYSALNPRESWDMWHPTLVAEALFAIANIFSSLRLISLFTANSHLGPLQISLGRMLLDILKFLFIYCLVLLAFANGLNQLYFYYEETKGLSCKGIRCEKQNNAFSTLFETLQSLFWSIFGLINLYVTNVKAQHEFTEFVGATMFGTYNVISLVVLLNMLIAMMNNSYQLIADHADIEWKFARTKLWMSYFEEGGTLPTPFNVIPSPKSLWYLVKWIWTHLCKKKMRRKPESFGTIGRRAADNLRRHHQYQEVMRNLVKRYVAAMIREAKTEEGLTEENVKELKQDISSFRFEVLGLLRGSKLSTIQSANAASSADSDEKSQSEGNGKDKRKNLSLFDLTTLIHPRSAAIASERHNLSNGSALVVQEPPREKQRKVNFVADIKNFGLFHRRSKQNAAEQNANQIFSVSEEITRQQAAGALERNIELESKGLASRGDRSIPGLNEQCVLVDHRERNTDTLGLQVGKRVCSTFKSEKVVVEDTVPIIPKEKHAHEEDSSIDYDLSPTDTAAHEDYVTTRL

N=c1c2c(n(Cc3ccccc3)c3c1CCC3)CCC2
active: [5] 65% | [9] 53.5% | [13] 37.3%
inactive: all other assays above

Fc1ccccc1COc1ccccc1CNCc1ccncc1
active: [5] 79%
inactive: all other assays above

CC1CCCN(c2c3c(nc4ccccc24)CCCC3)C1 (stereo unspecified)
active: [13] 27.9%
inactive: all other assays above

COCCn1c(SCc2ccc(OC)c(F)c2)nc2ccccc2c1=O
active: [5] 95% | [13] 16.1%
inactive: all other assays above

CCN(CC)Cc1cc(CCNC(=O)c2ccc(Cl)cc2)ccc1O
active: [5] 97% | [6] 75% | [13] 31.2%
inactive: all other assays above

COc1ccc(C(CNC(=O)c2oc3ccc(F)cc3c2C)N2CCCCC2)cc1 (stereo unspecified)
active: [5] 98%
inactive: all other assays above

CCOC(=O)c1c(N)sc(C(O)(C(F)(F)F)C(F)(F)F)c1-c1ccccc1
active: [5] 66% | [13] 36.8%
inactive: all other assays above

CC(C)c1nc(CNC(=O)CC2C(=O)NCCN2Cc2ccc(F)cc2Cl)cs1 (stereo unspecified)
active: [5] 92%
inactive: all other assays above

C#Cc1ccc(CN2CCCC(C(=O)Nc3ccccc3Oc3cccnc3)C2)cc1 (stereo unspecified)
active: [5] 92% | [6] 39% | [13] 21.7%
inactive: all other assays above

Cc1ccc(C(CNS(=O)(=O)c2ccc([N+](=O)[O-])cc2)N2CCN(C)CC2)cc1 (stereo unspecified)
active: [5] 54% | [6] 63%
inactive: all other assays above

N=c1n(CCO)c2ccccc2n1Cc1ccc(Cl)cc1
active: [5] 96% | [6] 75% | [13] 11.9%
inactive: all other assays above

c1ccn2cc(C34CC5CC(CC(C5)C3)C4)nc2c1
active: [5] 69% | [13] 41.3%
inactive: all other assays above

CCOc1ccccc1N(C(=O)c1snc(C(N)=O)c1N)C(C(=O)NCc1ccccc1)c1ccc(O)cc1 (stereo unspecified)
active: [5] 79% | [13] 41.9%
inactive: all other assays above

CCOC(=O)C1(Cc2cccc(F)c2)CCN(Cc2c(C)nn(CC)c2C)CC1
active: [5] 86%
inactive: all other assays above

CCCn1nc([N+](=O)[O-])c(C(C#N)c2nc3ccccc3o2)c(Cl)c1=O (stereo unspecified)
active: [5] 96% | [9] 28% | [13] 39.9%
inactive: all other assays above

COc1ccc(F)cc1C(=O)C1CCCN(Cc2ccc3c(c2)OCCO3)C1 (stereo unspecified)
active: [5] 94% | [13] 38.7%
inactive: all other assays above

Cc1cccc2nc(CSc3ccc(Cl)cc3)cn12
active: [5] 90% | [6] 52% | [13] 21.9%
inactive: all other assays above

Cc1ccc(S(=O)(=O)c2cnc(-c3ccccc3)nc2N2CCN(C)CC2)cc1
active: [5] 64%
inactive: all other assays above

CC1CCc2nc(NC(=O)CN3CCN(Cc4ccc5c(c4)OCO5)CC3)sc2C1 (stereo unspecified)
active: [5] 77% | [13] 28.7%
inactive: all other assays above

Cc1cccc(-c2nnc(SCc3nc4ccccc4[nH]3)n2Cc2ccco2)c1
active: [5] 90% | [13] 26.7%
inactive: all other assays above

Cc1nn(-c2ccccc2)c2[nH]c(C(F)(F)F)cc(=O)c12
active: [5] 49% | [13] 31.7%
inactive: all other assays above

CCCCCN1C2=NCCN2c2ccccc21
active: [5] 94% | [6] 70% | [13] 25.1%
inactive: all other assays above

COc1ccccc1C(=O)Nc1ccc2c(c1)CCCN2C(=O)c1cccs1
inactive: all assays above

COc1cc(CNC2CCCC2)c(Br)cc1OCc1ccccc1
active: [5] 87% | [13] 34.4%
inactive: all other assays above

NC(=O)c1nsc(C(=O)N(Cc2ccccc2F)C(C(=O)NCC2CCCO2)c2ccc(F)cc2)c1N (stereo unspecified)
active: [5] 93% | [6] 50% | [13] 26.4%
inactive: all other assays above

COCCn1c(SCC(=O)c2ccccc2)nc2ccccc2c1=O
active: [5] 91% | [6] 48% | [13] 20.4%
inactive: all other assays above

Cc1cccc(N(C(=O)c2snc(C(N)=O)c2N)C(C(=O)NCC2CCCO2)c2ccc3ncccc3c2)c1 (stereo unspecified)
active: [5] 85%
inactive: all other assays above

COc1ccc(C(=O)Nc2nc(-c3cccs3)cs2)cc1
active: [5] 85% | [13] 36.4%
inactive: all other assays above

N#Cc1c(NC(=O)C2CC(Cl)=CCC2C(=O)O)sc2c1CCCCC2 (stereo unspecified)
active: [5] 51% | [13] 18.6%
inactive: all other assays above

COc1ccccc1N(C(=O)c1snc(C(N)=O)c1N)C(C(=O)NCc1ccccc1)c1ccc(C)o1 (stereo unspecified)
active: [6] 49% | [13] 25.3%
inactive: all other assays above

S=C(Nc1ccccc1)Nc1cc(Cl)ccc1Oc1ccccc1
active: [5] 78% | [13] 40.2%
inactive: all other assays above
